Experimental data reported in PubChem BioAssay AID1347423 (Functional Genomics Laboratory (NCATS/FGL), 2020).
Hit rate of the full screen: of about 52,000 sequences, about 210 (0.4%) were called active. This is one part of a sample in which actives are shown more often than they occur. A number with no mark means an inactive call.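 The calls were made as follows: active = gene whose silencing raises cell survival under the drug, median off-target-corrected z-score across its silencing RNAs 2 or more; inactive = the rest.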

Test: Resistance to Poly (ADP-Ribose) Polymerase inhibitor: Gene Identification via Genome-wide siRNA Screen
Details: mouse BRCA2 R2336H ES cells, olaparib, CellTiter-Glo viability; hits give high values
Outline: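 Genome-wide siRNA screen (3 siRNAs/gene, 20 nM) in mouse ES cells carrying hypomorphic BRCA2 R2336H; olaparib 500 nM added 48 h post-transfection, CellTiter-Glo viability 72 h later. Normalized to plate-median negative control; MAD z-scores, gene median, seed-adjusted.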

| Sequence | z-score |
| --- | --- |
| GGAGCCAAGUGUGAUUACATT against Pias3 | -1.38 (active) |
| CGAUAAACUGGAUACCACUTT against A430083B19Rik | -0.3 |
| GGCCAAGCUGAUCAAUAUATT against Oprd1 | -0.0592 |
| CGAACAGUCUGUAUGGCGATT against Jak1 | 3.46 (active) |
| GCUUAAAACAGACCAUUUUTT against 1700013G20Rik | 0.824 |
| CCUACAUUCACCAAAAGGUTT against Usp9y | 0.561 |
| GCUGUCUGAUUCUGAGGUGTT against Slc6a1 | -0.947 |
| GGCCAAAUUCUUCAGCAGATT against Rpl27a | -2.82 |
| GAUUCCACGCCAAUUCAUCTT against Ccl3 | -1.53 |
| GGACCUAGAGGAAGUGAAATT against Apoa1 | 2.05 (active) |
| GUUUUCUUGAGACAGUUAATT against 1810008A14Rik | -0.106 |
| GGCAUUUUUCUUCUCCAAATT against Clns1a | -0.934 |
| GGCUCUCUUAGUUGUAUCATT against Mrpl35 | -1.03 |
| GGUGGCACUCUUUCAGAUCTT against 6030446I19Rik | 0.179 |
| CACUCUUGAUACAAAUGAGTT against Ifna6T | 0.264 |
| GCCACCCACCUAAAAUCAATT against BC025872 | 0.573 |
| GGAAUGUUCUGUCGCUAUGTT against Nrp1 | 0.0552 |
| CCGUAAUUGAUUCUUUACUTT against Kif3a | 2.25 (active) |
| GACUAGAACAACAGAAAGUTT against Vax2 | 1.24 |
| CCAUCUACGUGGGACACAATT against Atp11a | -1.41 |
| CCUUCAAUUUCAGUUCAGATT against Olfr1388 | 0.422 |
| GGAAAGAAAAAAGAUGGUCTT against Riok1 | -1.05 |
| GCUGAAACCUCAUGAGGAGTT against Ptpn9 | 3.06 (active) |
| CCCACCUAGGUUCAUCCCATT against Fath | 2.93 (active) |
| GGUCUACGAGUUUAUUGCUTT against Phc1 | 0.722 |
| GCUACAAGCGAUAUAUUCCTT against Jak1 | 2.92 (active) |
| GGUCAUCUAUCGUGUGCUGTT against Lamb2 | 1.09 |

| Sequence | z-score |
| --- | --- |
| GGCAUAAAGUUGUUUACAGTT against 3110006P09Rik | 3.24 (active) |
| GCGAGUCGCUCAUAGUGAATT against AW822216 | 0.476 |
| GGAACUGAUGAAUAUUUCATT against Chrnb1 | 0.177 (active) |
| GGAAUGUCCACAUUUUGUATT against Tigd5 | 0.00592 |
| GCAUUCAGAAUGAGCUGACTT against Nfasc | -0.0641 |
| GGAGACAGUAAUAGCUCAUTT against Trp53bp1 | 2.14 (active) |
| GCUGAUGAAGGUGAUACGUTT against Pnma2 | 0.0302 |
| GCCUGGAUUCAGAAGCUACTT against Ugt1a1 | 0.72 |
| CCUACUACCUCUGUCAACATT against Nme4 | 1.46 |
| GCCCUCAGGUGGUUCUUAATT against C030036P15Rik | -1.76 |
| GGAGGAAAGAAUGUGUAAATT against Birc3 | -0.544 |
| CCAAUUCUCGAAUCAUUGCTT against Olfr561 | -0.382 |
| GCGCAAAGGUGAAACGUAGTT against E030011O05Rik | -0.0435 |
| GCCUUCAAAUGAAGGAAGGTT against Olfr699 | -0.519 |
| GGAAAAUGUUUUACCAAUGTT against 4930470D19Rik | 0.0823 |
| GGAAGUUUCUGAAUGCUGUTT against Klrd1 | 2.01 (active) |
| GGUCAAUUAUGAAGAGUUUTT against Calm3 | 1.59 |
| UGAAGUCUAAUCAGAGCACTT against Olfr50 | -2.01 |
| GGUGGGAAUGGGAAUCAGUTT against Akr1e1 | 1.57 |
| GGACCCUGAAGGAGCUGAATT against Per2 | -1.32 |
| GAACCUUUUCCGUUUCGAGTT against Cebpb | 0.245 |
| GGACCAACAUAACCUCUACTT against BC037432 | 0.0137 |
| GGUAAUUUGUUUGUGGUGATT against Mtnr1b | -0.531 |
| GCCGACUGGUUAAAUACAUTT against Nme3 | -0.45 |
| GCUGAAAUACCACUCUCCGTT against Chl1 | -1.28 (active) |
| GGGACACAAUUCUUUGAAATT against G630009D10Rik | 0.375 |
| GGAGGAGGAGGACUUUGAUTT against 5830417I10Rik | -1.23 |

| Sequence | z-score |
| --- | --- |
| GCUAGUGGUAAGUCAACCATT against D6Ertd349e | -0.584 |
| CGGACAUUGUUCUGUUUUCTT against Por | 1.14 |
| GGGUUUCUGUUUGAUUCCATT against Gria1 | 1.91 (active) |
| GGCUUUGUGCUAAAAAAAATT against Pgm2l1 | 0.12 |
| GGUGGAGUUUGUGCAGAAGTT against 2310026J01Rik | 0.572 |
| GGGUACAAUAUCCUUAAGUTT against D430033A06Rik | -0.51 |
| GCUUCCUCUACAUCCUGCUTT against Kcnk15 | 2.57 (active) |
| GCCAUUUACAUUCCCAGGGTT against Gm741 | 0.238 |
| GGCCUUGAGGCUAUUCAUGTT against Stk16 | 0.0229 |
| GAUCUUAUAUGUUGGUGGUTT against V1rc2 | -0.413 |
| GACAGGAAGUUGAUGAAUUTT against Raet1a | -0.444 |
| GGAUGUCACAACAGUUAUGTT against Otog | 1.4 |
| GGAGAUUGAUGAGCAUGCCTT against Rab40b | 0.456 |
| GGUGAUAACUCCCUAGUAGTT against Rai12 | -1.43 |
| GGACGUGUGGCUGUUGACATT against Sdc1 | -2.23 |
| GGACGUGACAGACAUUAUUTT against Htr5b | -0.897 |
| CCCAGCUAUGCGAUCUUAATT against 1300003B13Rik | -1.51 |
| GGAAGAACUUUAAAAAUGCTT against Mic2l1 | 0.477 |
| GGCGCAUGUUUCCAGCAAUTT against Tbx18 | 1.87 |
| CGGCCUAUCUCUUGGUUUATT against Usp18 | 2.69 (active) |
| CCCUUGAAGAUCACUUAGCTT against Apln | 0.228 |
| GCUUUACCUGCUCAGAAGCTT against Olfr520 | 0.553 |
| GGAUUCGGAAUACUACGAUTT against Abo | 1.79 |
| GCUGGUGUCAUUAGACAGUTT against Npc1l1 | -0.302 |
| GGAUACAUUAAUUGUUUGGTT against AW011752 | 0.68 |
| GGAACGAGACUCAUCUUCUTT against Cic | 1.35 (active) |
| CCAUAUCCGUAGGUAUAUCTT against Htr2a | 1.02 |

| Sequence | z-score |
| --- | --- |
| GGAGAUCGUGCAAUUCAUUTT against Rasl2-9 | -0.53 |
| GGACCCAUGAGGUUAACUUTT against D15Ertd781e | -1.18 |
| GGGAAGUCACUUUUGUUCCTT against Top2a | -1.25 |
| CCUACUUCCUCCAUUUAGGTT against 5033413D22Rik | 1.42 |
| GGAAAGCUACUGUCAGAGUTT against Olfr473 | 0.453 |
| GGGCUUCGAUGCUAUCAUCTT against 6430573F11Rik | 0.734 |
| GCCUGCUCUUGAAGGAUAATT against Ptpn9 | 1.13 (active) |
| GCAAUGCGACGUGCUCUAUTT against LOC330863 | -0.895 |
| GACGGUGGGACUCACUGUUTT against Ors6 | -0.403 |
| CCCUGUCUCCCGCAUAGAATT against Itgb6 | 1.67 (active) |
| GGACUGCUAUGGGUCUUCATT against Clk3 | -1.64 |
| GGAGCCAUGACUUUUCACUTT against Sec22l1 | 0.164 |
| GCUACAAAGCGAUGUUUCATT against Pola2 | -1.88 |
| GCCAUAUACAGGUUCAAAGTT against Msh6 | 0.613 |
| GGACAGAGCGUGCACUAGATT against Pqlc2 | 0.262 |
| GGCCAACUGAUUAAGAAACTT against Chrnb1 | 2.28 (active) |
| GGGACUUCUUGUGAAUGGATT against Mobp | -0.971 |
| CGGACAGAUACAAUAGCUATT against BC057627 | 3.74 (active) |
| GGACAGUGUUUACAAACUUTT against Fbxw7 | 0.328 |
| GGCUAGAGAAAUAGUGUUGTT against D6Ertd253e | -0.28 |
| GGACUUGUCUUUGACACGCTT against Nt5c2 | 2.18 |
| GGUCCUUCCAUAGUGACGCTT against Igfbp7 | 0.24 |
| GCAGAGGAUAUAAAACAAGTT against Pde2a | 0.234 (active) |
| CGAAAGUUACUCAUAGAGATT against Itga6 | 0.364 (active) |
